# From PubChem BioAssay
# PAFAH2 inh: inhibitors of human PAFAH2; recombinant PAFAH2, FP-rhodamine activity probe, fluorescence polarization; inhibition, % at 3.39 µM; 340,000 tested, 0.99% active; Q99487;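 active = inhibition above the mean over all tested compounds plus 3 SD, cut at about 30% in these data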;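 note: inhibitors block probe labeling of enzyme so polarization drops; 0% = enzyme with DMSO and 100% = wells lacking PAFAH2 protein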
# pPAFAH FP inh: inhibitors of human plasma PAF acetylhydrolase (pPAFAH); inhibition, % at 3.39 µM; Q13093; 330,000 tested, 1.5% active; recombinant pPAFAH, FP-rhodamine probe fluorescence polarization;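 active = inhibition above the mean inhibition across the screen plus 3 SD, cut at about 25% in these data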;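 note: inhibitors block binding of the rhodamine activity-based probe so polarization drops; 0% = enzyme with DMSO and 100% = wells lacking pPAFAH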
# Target sequence (Q13093 whole entry, looked up): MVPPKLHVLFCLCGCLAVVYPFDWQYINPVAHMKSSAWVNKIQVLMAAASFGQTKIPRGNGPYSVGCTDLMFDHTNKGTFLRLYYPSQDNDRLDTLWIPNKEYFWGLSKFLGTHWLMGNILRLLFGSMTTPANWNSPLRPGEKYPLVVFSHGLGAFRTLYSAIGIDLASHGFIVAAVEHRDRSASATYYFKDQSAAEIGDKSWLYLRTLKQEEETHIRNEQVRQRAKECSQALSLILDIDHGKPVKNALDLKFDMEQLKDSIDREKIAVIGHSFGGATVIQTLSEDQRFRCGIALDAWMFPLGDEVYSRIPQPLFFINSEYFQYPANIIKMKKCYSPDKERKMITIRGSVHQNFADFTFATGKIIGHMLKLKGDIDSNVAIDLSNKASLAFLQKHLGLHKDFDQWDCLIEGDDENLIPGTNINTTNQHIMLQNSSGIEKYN
# TCR-CD3 inh: blocks the human TCR-CD3 interaction. TAMRA-labeled TCR probe fluorescence, biochemical. inhibition, % at 9.4 µM. 360,000 tested, 0.37% active. AID 651800; in the data active = inhibition above about 19%;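 note: recombinant mutant TCR 2C K166C tagged with TAMRA read by polarization; 0% = receptor in buffer alone and 100% = receptor with positive control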
# PAFAH1B2 inh: blocks human PAF acetylhydrolase 1b catalytic subunit 2; P68402; recombinant PAFAH1B2, FP-rhodamine activity probe, fluorescence polarization; inhibition, % at 3.39 µM; 340,000 tested, 1.2% active;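 active = inhibition above the mean of all tested compounds plus 3 SD, cut at about 24% in these data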;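 note: 0% = enzyme with DMSO and 100% = wells lacking PAFAH1B2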
# PAFAH1B3 inh: PAFAH1B3 (human) inhibition | Q15102 | 340,000 tested, 0.28% active | recombinant PAFAH1B3, FP-rhodamine probe, fluorescence polarization | AID 492972 | inhibition, % at 3.39 µM;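 active = inhibition above the screen-wide average of all tested compounds plus 3 SD, cut at about 25% in these data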;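 note: 0% = enzyme with DMSO only and 100% = wells lacking PAFAH1B3 protein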
# PAFAH2 FP conf: confirmation of human PAFAH2 inhibitors; shares compounds with PAFAH2 inh; recombinant PAFAH2, FP-rhodamine activity probe, fluorescence polarization; inhibition, % at 3.39 µM; 2,300 tested, 65% active; AID 493030;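 active = mean inhibition over three repeats above a set limit taken from the earlier primary screen, cut at about 30% in these data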;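 note: inhibitor blocks binding of rhodamine activity probe so polarization falls; 0% = enzyme with DMSO and 100% = wells lacking PAFAH2 protein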
# The depositor's hits bear a star; · = no result given. Shown are actives, neighbours in structure and some others; about 2.7% of the full set was active somewhere.
SMILES,PAFAH2 inh,pPAFAH FP inh,TCR-CD3 inh,PAFAH1B2 inh,PAFAH1B3 inh,PAFAH2 FP conf
COc1ccc(OC)c(S(=O)(=O)NC(=O)C2(C)CCN2C(=O)Cc2ccccc2)c1 (stereo unspecified),·,·,-10,·,·,·
CSCCC(NS(=O)(=O)c1ccc(Cl)c(Cl)c1)C(=O)O (stereo unspecified),68*,-9,-4,13,3,71*
NC(=O)CSc1nc2c(c(=O)n1-c1ccccc1)C1(CCCCC1)Cc1ccccc1-2,-3,3,-9,4,4,·
O=C(COC(=O)/C=C/c1cccc(Cl)c1)NCCc1ccc(Cl)cc1Cl,42*,8,-4,1,8,44*
CCCCCCC(c1c(C)n(C)n(-c2ccccc2)c1=O)c1c(C)n(C)n(-c2ccccc2)c1=O,70*,0,2,4,2,70*
CCC(=O)Nc1cc(C(=O)OCC(=O)c2ccccc2Cl)ccc1C,42*,-2,-1,10,5,32*
CC(=O)Nc1ccc(C(=O)OCC(=O)NC2CCCCCCC2)cc1,79*,-10,-3,8,16,75*
O=C(COC(=O)c1ccc(O)cc1)Nc1cc(C(F)(F)F)ccc1Cl,55*,12,1,13,5,40*
CC(/C=C1\N=C(SCc2ccccc2Cl)SC1=O)=C\c1ccccc1,46*,9,2,-1,5,45*
CN(C)CCCNC(=O)C[C@H]1C[C@H](C(=O)N2CCCCC2)[C@@]2(C)c3[nH]c4ccc(Cl)cc4c3CCN2C1=O,-2,2,-4,1,5,·
Cc1ccccc1C(=O)NNC(=O)C12CC3CC(CC(C3)C1)C2,0,0,2,9,1,·
O=C(NNC(=S)NC(=O)c1ccco1)c1ccc(F)cc1,-2,-7,12,2,6,·
COCCNc1nc2cc(-c3ccc(F)cc3)sc2c(=O)n1C,·,·,-10,·,·,·
C=CCn1c(SCC(=O)c2c(N)n(C)c(=O)n(C)c2=O)nnc1-c1ccccc1F,6,5,6,1,2,·
CCOC(=O)c1sc(N2C(=O)C(O)=C(C(=O)c3ccco3)C2c2cccc(Cl)c2)nc1C (stereo unspecified),23,3,4,0,2,·
COC(=O)C1=C(C)N(C)C(=NCC2CC2)NC1c1ccc(Cl)cc1 (stereo unspecified),·,·,1,·,·,·
CCCN(CC(=O)Nc1ccc(Cl)cc1Cl)C(=O)c1ccc(=O)[nH]c1,10,6,3,-4,4,·
O=C(COC(=O)/C=C/c1cccs1)Nc1ccc(Cl)cc1F,52*,5,-4,4,-1,58*
Cc1cccc(C(=O)OCC(=O)N2CCCC2=O)c1O,38*,-3,-7,1,4,22
COc1ccccc1NS(=O)(=O)c1ccc(O)c(C(=O)OCC(=O)N2c3ccccc3CC2C)c1 (stereo unspecified),57*,13,-4,14,4,47*
C/C(=N\Nc1ccc(S(=O)(=O)Nc2ccccc2)cc1[N+](=O)[O-])c1ccncc1,·,14,4,·,·,·
COc1ccccc1NS(=O)(=O)c1ccc(O)c(C(=O)OCC(=O)N2CCc3ccccc32)c1,45*,20,6,10,1,28
Cc1nc2ccccc2c(=O)n1NC(=O)c1ccco1,3,3,0,1,3,·
Cc1cccnc1NC(=O)CSc1nnc(CNC(=O)c2cccc([N+](=O)[O-])c2)n1C,-3,4,-1,0,17,·
COc1ccc(N2CCN(c3ncnc4c3[nH]c3ccccc34)CC2)cc1,4,17,-1,-1,3,·
SMILES,PAFAH2 inh,pPAFAH FP inh,TCR-CD3 inh,PAFAH1B2 inh,PAFAH1B3 inh,PAFAH2 FP conf
C/C(=N\NC(=O)c1ccc(N)cc1)C1CC1,0,5,9,4,7,·
CC(NS(=O)(=O)c1ccc(N)cc1)C1CC2CCC1C2 (stereo unspecified),-3,5,3,20,5,·
Cc1ccc(C(=O)O/N=C2\CCCc3ccccc32)cc1,42*,11,5,5,5,40*
O=c1oc(-c2cccs2)nc2c1cnn2-c1ccccc1,66*,18,-5,3,0,54*
COC(=O)c1cc2c(c3c4cc(F)ccc4n(S(=O)(=O)c4ccccc4)c13)C(=O)N(Cc1ccc(C(F)(F)F)cc1)C2,·,·,-5,·,·,·
CN(C(=O)COC(=O)c1cnc(Cl)c(Cl)c1)C1CCCCC1,-4,0,-3,5,6,·
O=C(c1ccccc1)n1ccc(-c2cccs2)n1,43*,1,-4,1,-2,23
CC(=O)C(C)n1c(CN2CCN(C(=O)c3ccco3)CC2)nc2c1c(=O)n(C)c(=O)n2C (stereo unspecified),4,4,3,6,-3,·
COc1cc(SC)ccc1C(=O)OCC(=O)NCC(C)C,45*,13,3,2,13,28
Cc1ccc(/C=C/C(=O)OCC(=O)Nc2cccc(S(=O)(=O)N(C)C)c2)o1,67*,6,2,3,-1,39*
O=C(COC(=O)C1=COCCO1)Nc1ccccc1,79*,7,-7,4,1,68*
CCc1nc(C)c(C(=O)N2CCCC(C(=O)Nc3cccc(-c4cccc(C)c4)c3)C2)o1 (stereo unspecified),-11,3,1,-2,-6,·
COC(=O)N1C[C@@H]2Oc3nccnc3O[C@@H]2C[C@@H]1c1ccccc1Br,·,·,0,·,·,·
COc1ccc(C(=O)NCC(=O)OCC(=O)Nc2ccc(C)c(S(=O)(=O)N(C)C)c2)cc1OC,41*,-3,-3,5,5,23
Cc1c(Cl)cnc(NC(=O)COC(=O)c2ccc3c(c2)OCO3)c1Cl,50*,8,-1,3,8,30*
O=C(COC(=O)c1ccc(Cl)nc1)Nc1nnc(-c2ccccc2)o1,2,-3,5,4,3,·
Cc1ccc(S(=O)(=O)N2CCOCC2)cc1NC(=O)COC(=O)c1ccco1,·,·,4,·,·,·
CC(C)c1ccc(S(=O)(=O)N2CCN(CC(=O)c3ccc(O)c(O)c3)CC2)cc1,17,20,12,6,7,·
COc1cc(NC(=O)Cc2cccc3ccccc23)c(C(=O)O)cc1OC,60*,8,0,7,16,40*
NC(=O)Nc1ccc(C(=O)OCC(=O)Nc2cccc(S(=O)(=O)NC3=NCCCCC3)c2)cc1,61*,3,-4,3,8,65*
O=C(OCC(=O)c1cccc2ccccc12)c1ccc(CO)cc1,48*,0,0,2,8,25
Cc1ccc(S(=O)(=O)NCCc2nnc3ccc(SCC(=O)Nc4nc(C)cs4)nn23)cc1,6,4,0,-1,1,·
COc1ccc(C(=O)NCC2CCN(C(=O)C(=O)c3cccs3)CC2)c(OC)c1,·,·,-8,·,·,·
CN(c1cccnc1)c1ccc(NC(=O)CCc2c[nH]c3ccccc23)cc1Br,·,·,-6,·,·,·
